# In PubChem BioAssay (EPA / NIEHS):
# Results filed as inconclusive are left out. Calls of active or inactive are those of the source. Rule for the calls: active = hit-call score of the fitted dose curve at least 0.9, where 1 is the maximum; inconclusive = response in the unintended direction; inactive = score below 0.9.
# Columns and labels:
# [1] = ACEA_ER_AUC_viability: ACEA Biosciences xCELLigence Real-Time Cell Analysis on Estrogen Receptor Agonism for Viability (AID 2283782);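 note: continuous compound exposure with impedance area under curve over 80 h; hit means loss of impedance signal meaning reduced cell growth or viability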
# Summary of the method: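 T47D cells preconditioned in phenol red-free RPMI with charcoal-stripped FBS, then dosed with 8-point 1:4 series from 100 uM (up to 0.5% DMSO). Impedance monitored up to ~80 h; area-under-curve loss versus DMSO taken as viability.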
# [2] = test system: frog Estrogen Receptor (ESR1), gene 398734; assay: ATG_frER1_XSP1: Attagene TRANS-FACTORIAL Multi-Species (XSP1) HepG2 Assay for frog Estrogen Receptor (ESR1) (AID 2283777)
# Summary of the method: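 HepG2 cells transiently transfected with frog ER–GAL4 chimera and GAL4-UAS reporter, with 3 nM 6-alpha-fluorotestosterone present; 24 h dosing, reporter mRNA quantified by RT-PCR and capillary electrophoresis, gain of signal versus DMSO.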
# [3] = test system: zebrafish Estrogen Receptor (ESR2A), gene 317734; assay: ATG_zfER2a_XSP1: Attagene TRANS-FACTORIAL Multi-Species (XSP1) HepG2 Assay for zebrafish Estrogen Receptor (ESR2A) (AID 2283778)
# Summary of the method: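 HepG2 cells transiently transfected with GAL4-UAS reporter units driven by a zebrafish ESR2A–Gal4 chimera; 24 h compound exposure with 3 nM 6-alpha-fluorotestosterone present. Reporter mRNA measured by RT-PCR with fluorescent capillary electrophoresis, fitted positive versus DMSO.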
# [4] = target: chicken Estrogen Receptor (ESR1), ESR1 (gene 396099) (UniProt P06212); assay: ATG_chERa_XSP1: Attagene TRANS-FACTORIAL Multi-Species (XSP1) HepG2 Assay for chicken Estrogen Receptor (ESR1) (AID 2283779)
# Summary of the method: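 HepG2 cells transiently transfected with GAL4-UAS reporter units for chimeric chicken ERα-Gal4, dosed 24 h with 3 nM 6-alpha-fluorotestosterone present. Reporter mRNA by RT-PCR and capillary electrophoresis; gain-of-signal fit versus DMSO.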
# [5] = target: Estrogen receptor (Homo sapiens) (UniProt P03372); assay: ATG_hERa_XSP1: Attagene TRANS-FACTORIAL Multi-Species (XSP1) HepG2 Assay for human Estrogen Receptor (ESR1) (AID 2283780)
# Summary of the method: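 HepG2 cells transiently transfected with GAL4-UAS reporter units and chimeric NR-Gal4 constructs; 24 h after dosing, reporter mRNA quantified by RT-PCR and capillary electrophoresis. Medium contained 3 nM 6-alpha-fluorotestosterone; activity fitted as gain-of-signal versus DMSO.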
# [6] = test system: turtle Estrogen Receptor (ESR1), gene 101933533; assay: ATG_trERa_XSP1: Attagene TRANS-FACTORIAL Multi-Species (XSP1) HepG2 Assay for turtle Estrogen Receptor (ESR1) (AID 2283781)
# Summary of the method: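 Turtle ERa as a GAL4 chimera in transiently transfected HepG2 cells; reporter mRNA quantified 24 h after dosing by RT-PCR and capillary electrophoresis. 3 nM 6-alpha-fluorotestosterone present; gain of signal versus DMSO.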
# [7] = test system: turtle Androgen Receptor (AR), gene 101947425; assay: ATG_trAR_XSP1: Attagene TRANS-FACTORIAL Multi-Species (XSP1) HepG2 Assay for turtle Androgen Receptor (AR) (AID 2283786)
# Summary of the method: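 HepG2 cells transiently transfected with a turtle AR–GAL4 chimera and GAL4-UAS reporter, co-treated with 3 nM 6-alpha-fluorotestosterone for partial stimulation. Reporter mRNA is quantified at 24 h by RT-PCR and capillary electrophoresis, gain-of-signal versus DMSO.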
# [8] = target: Estrogen receptor beta (Homo sapiens) (UniProt Q92731); assay: ATG_hERb_XSP1: Attagene TRANS-FACTORIAL Multi-Species (XSP1) HepG2 Assay for human Estrogen Receptor (ESR2) (AID 2283788)
# Summary of the method: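 HepG2 cells transiently transfected with GAL4-UAS multiplexed reporter units, 3 nM 6-alpha-fluorotestosterone present; 24 h exposure. Reporter mRNA measured by RT-PCR, fluorescent labelling and capillary electrophoresis; gain of signal fitted against DMSO.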
# [9] = target: GAL4 Transcription Factor (Internal Marker), GAL4 (gene 855828) (UniProt P04386); assay: ATG_GAL4_XSP1: Attagene TRANS-FACTORIAL Multi-Species (XSP1) HepG2 Assay for GAL4 Transcription Factor (Internal Marker) (AID 2283789)
# Summary of the method: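 HepG2 cells transiently transfected with multiplexed GAL4-UAS reporter units were exposed for 24 h with 3 nM 6-alpha-fluorotestosterone present. Reporter mRNA was quantified by RT-PCR, FAM labelling, HpaI digestion and capillary electrophoresis; background-control readout, gain-of-signal versus DMSO.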
# [10] = ATG_M_06_XSP1: Attagene TRANS-FACTORIAL Multi-Species (XSP1) HepG2 Assay for M06 Transcription Factor (Internal Marker) (AID 2283790)
# Summary of the method: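 Transfected HepG2 multi-reporter system treated 24 h in the presence of 3 nM 6-alpha-fluorotestosterone. The M06 internal marker transcript was quantified by RT-PCR with capillary electrophoresis as a background control, and gain of signal was scored versus DMSO.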
# [11] = ATG_M_61_XSP1: Attagene TRANS-FACTORIAL Multi-Species (XSP1) HepG2 Assay for M61 Transcription Factor (Internal Marker) (AID 2283797)
# Summary of the method: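 HepG2 cells transiently transfected with multiplexed GAL4-driven reporter units, dosed 24 h with 3 nM 6-alpha-fluorotestosterone present. Reporter mRNA quantified by RT-PCR, 6-FAM labelling, HpaI digestion and capillary electrophoresis; internal-marker background control, gain of signal versus DMSO.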
# [12] = target: mouse Peroxisome Proliferator-activated Receptor gamma (PPARg), Pparg (gene 19016) (UniProt P37238); assay: ATG_mPPARg_XSP1: Attagene TRANS-FACTORIAL Multi-Species (XSP1) HepG2 Assay for mouse Peroxisome Proliferator-activated Receptor gamma (PPARg) (AID 2283802)
# Summary of the method: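 HepG2 cells transiently transfected with GAL4-UAS reporter units driven by mouse PPARg–GAL4 chimera; 3 nM 6-alpha-fluorotestosterone present. After 24 h dosing, reporter mRNA quantified by RT-PCR, fluorescent labelling and capillary electrophoresis; gain of signal versus DMSO.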
# [13] = target: Nuclear receptor subfamily 1 group I member 2 (Mus musculus) (UniProt O54915); assay: ATG_mPXR_XSP1: Attagene TRANS-FACTORIAL Multi-Species (XSP1) HepG2 Assay for mouse Pregnane X Receptor (PXR) (AID 2283803)
# Summary of the method: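 Transiently transfected HepG2 cells expressing a receptor-Gal4 chimera drive a GAL4-UAS reporter; 3 nM 6-alpha-fluorotestosterone included. Reporter mRNA read 24 h post-dose by RT-PCR and capillary electrophoresis; gain of signal relative to DMSO.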
# [14] = target: frog Thyroid hormone Receptor alpha (TRa), thra-a (gene 397942) (UniProt P15204); assay: ATG_frTRa_XSP1: Attagene TRANS-FACTORIAL Multi-Species (XSP1) HepG2 Assay for frog Thyroid hormone Receptor alpha (TRa) (AID 2283804)
# Summary of the method: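 HepG2 cells transiently transfected with frog TRa-GAL4 chimeric reporter units, dosed 24 hr with 3 nM 6-alpha-fluorotestosterone present; reporter mRNA quantified by RT-PCR, fluorescent labelling and capillary electrophoresis, gain of signal versus DMSO.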
# [15] = target: human Thyroid hormone Receptor alpha (TRa), THRA (gene 7067) (UniProt P10827); assay: ATG_hTRa_XSP1: Attagene TRANS-FACTORIAL Multi-Species (XSP1) HepG2 Assay for human Thyroid hormone Receptor alpha (TRa) (AID 2283805)
# Summary of the method: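 HepG2 cells transiently transfected with GAL4-UAS reporter units expressing chimeric NR-Gal4 proteins, dosed 24 hours with 3 nM 6-alpha-fluorotestosterone present. Reporter mRNA measured by RT-PCR and capillary electrophoresis; gain of signal fitted versus DMSO.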
# [16] = test system: turtle Thyroid Hormone Receptor, alpha (TRa), gene 101949057; assay: ATG_trTRa_XSP1: Attagene TRANS-FACTORIAL Multi-Species (XSP1) HepG2 Assay for turtle Thyroid Hormone Receptor, alpha (TRa) (AID 2283806)
# Summary of the method: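 HepG2 cells transiently transfected with GAL4-UAS reporter units and chimeric receptor-Gal4 constructs, with 3 nM 6-alpha-fluorotestosterone present. Reporter mRNA was quantified 24 h after dosing by RT-PCR, 6-FAM labelling and capillary electrophoresis; gain of signal versus DMSO.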
# [17] = target: zebrafish Thyroid Hormone Receptor alpha (TRa), thraa (gene 30670) (UniProt Q98867); assay: ATG_zfTRa_XSP1: Attagene TRANS-FACTORIAL Multi-Species (XSP1) HepG2 Assay for zebrafish Thyroid Hormone Receptor alpha (TRa) (AID 2283807)
# Summary of the method: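 HepG2 cells transiently transfected with GAL4-UAS reporter units including a zebrafish TRa–Gal4 chimera, dosed 24 h with 3 nM 6-alpha-fluorotestosterone present. Reporter mRNA quantified by RT-PCR and capillary electrophoresis; gain versus DMSO.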
# [18] = STM_H9_NormalizedViability: Cytotoxicity Assessment at 120 hours in the Stemina devTOX quickPredict H9 human embryonic stem cell (hESC)-based Assay (AID 2283784)
# Summary of the method: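 Pluripotent H9 cells dosed, fresh medium plus compound q24h → cell layer read by CellTiter-Fluor → RFU blank-corrected, normalized to DMSO 0.1% mean. Loss-of-signal fit, DMSO as baseline.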
# Chain of zebrafish Thyroid Hormone Receptor alpha (TRa), thraa (gene 30670) (Q98867 whole entry, looked up, the tested form may be a part): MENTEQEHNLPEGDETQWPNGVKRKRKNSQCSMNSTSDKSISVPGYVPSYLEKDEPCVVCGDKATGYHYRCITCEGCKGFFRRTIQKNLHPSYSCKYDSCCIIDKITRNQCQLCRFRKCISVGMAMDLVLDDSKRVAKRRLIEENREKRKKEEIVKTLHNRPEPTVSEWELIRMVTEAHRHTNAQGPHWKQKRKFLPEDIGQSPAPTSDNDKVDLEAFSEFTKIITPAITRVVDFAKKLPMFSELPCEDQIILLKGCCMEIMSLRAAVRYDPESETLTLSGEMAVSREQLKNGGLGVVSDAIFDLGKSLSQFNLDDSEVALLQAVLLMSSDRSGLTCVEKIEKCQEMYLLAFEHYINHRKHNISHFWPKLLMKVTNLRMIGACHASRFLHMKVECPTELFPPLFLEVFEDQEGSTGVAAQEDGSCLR
# Chain of mouse Peroxisome Proliferator-activated Receptor gamma (PPARg), Pparg (gene 19016) (P37238 whole entry, looked up, the tested form may be a part): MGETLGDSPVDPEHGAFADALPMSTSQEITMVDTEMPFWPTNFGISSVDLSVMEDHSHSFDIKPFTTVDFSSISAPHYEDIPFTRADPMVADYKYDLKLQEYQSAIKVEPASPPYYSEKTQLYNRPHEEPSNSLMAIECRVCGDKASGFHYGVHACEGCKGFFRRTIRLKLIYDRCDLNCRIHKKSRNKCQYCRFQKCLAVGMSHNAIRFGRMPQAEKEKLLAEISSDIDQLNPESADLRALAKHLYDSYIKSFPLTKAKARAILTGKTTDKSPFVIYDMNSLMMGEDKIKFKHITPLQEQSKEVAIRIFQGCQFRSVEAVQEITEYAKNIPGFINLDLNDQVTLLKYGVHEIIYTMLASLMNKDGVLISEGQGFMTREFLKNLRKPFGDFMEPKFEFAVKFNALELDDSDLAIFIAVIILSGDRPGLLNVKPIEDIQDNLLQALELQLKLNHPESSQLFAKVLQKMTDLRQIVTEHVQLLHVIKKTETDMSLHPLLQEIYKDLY
# Chain of Estrogen receptor beta (Homo sapiens) (Q92731 whole entry, looked up, the tested form may be a part): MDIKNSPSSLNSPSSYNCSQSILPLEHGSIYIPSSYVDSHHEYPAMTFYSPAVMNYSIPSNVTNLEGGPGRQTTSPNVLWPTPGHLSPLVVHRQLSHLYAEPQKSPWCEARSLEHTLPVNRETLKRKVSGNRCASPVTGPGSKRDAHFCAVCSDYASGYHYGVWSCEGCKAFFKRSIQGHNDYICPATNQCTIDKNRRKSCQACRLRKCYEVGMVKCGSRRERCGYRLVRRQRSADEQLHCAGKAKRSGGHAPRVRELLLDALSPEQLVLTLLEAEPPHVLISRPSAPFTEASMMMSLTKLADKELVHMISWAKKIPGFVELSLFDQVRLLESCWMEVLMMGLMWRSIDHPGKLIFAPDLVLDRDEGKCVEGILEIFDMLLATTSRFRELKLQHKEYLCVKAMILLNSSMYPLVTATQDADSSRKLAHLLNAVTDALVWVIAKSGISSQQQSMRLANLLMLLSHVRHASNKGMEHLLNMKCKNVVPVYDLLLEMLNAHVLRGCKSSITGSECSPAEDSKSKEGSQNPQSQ
# Chain of chicken Estrogen Receptor (ESR1), ESR1 (gene 396099) (P06212 whole entry, looked up, the tested form may be a part): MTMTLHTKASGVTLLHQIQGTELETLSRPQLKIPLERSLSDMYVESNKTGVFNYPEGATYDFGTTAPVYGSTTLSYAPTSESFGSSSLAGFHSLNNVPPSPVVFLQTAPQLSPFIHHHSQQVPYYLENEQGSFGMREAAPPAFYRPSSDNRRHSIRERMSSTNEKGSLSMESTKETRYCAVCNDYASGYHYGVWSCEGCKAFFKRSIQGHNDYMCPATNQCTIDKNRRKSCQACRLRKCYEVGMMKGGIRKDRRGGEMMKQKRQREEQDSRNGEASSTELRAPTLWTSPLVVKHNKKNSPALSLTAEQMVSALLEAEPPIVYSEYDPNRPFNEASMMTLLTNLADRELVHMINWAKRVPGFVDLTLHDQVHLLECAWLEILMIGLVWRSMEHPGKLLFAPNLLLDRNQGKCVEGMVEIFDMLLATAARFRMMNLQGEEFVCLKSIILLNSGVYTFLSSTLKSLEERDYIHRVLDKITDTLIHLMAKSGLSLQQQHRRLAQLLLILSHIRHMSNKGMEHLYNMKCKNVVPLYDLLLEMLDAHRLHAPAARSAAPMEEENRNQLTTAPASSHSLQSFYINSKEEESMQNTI
# Chain of Estrogen receptor (Homo sapiens) (P03372 whole entry, looked up, the tested form may be a part): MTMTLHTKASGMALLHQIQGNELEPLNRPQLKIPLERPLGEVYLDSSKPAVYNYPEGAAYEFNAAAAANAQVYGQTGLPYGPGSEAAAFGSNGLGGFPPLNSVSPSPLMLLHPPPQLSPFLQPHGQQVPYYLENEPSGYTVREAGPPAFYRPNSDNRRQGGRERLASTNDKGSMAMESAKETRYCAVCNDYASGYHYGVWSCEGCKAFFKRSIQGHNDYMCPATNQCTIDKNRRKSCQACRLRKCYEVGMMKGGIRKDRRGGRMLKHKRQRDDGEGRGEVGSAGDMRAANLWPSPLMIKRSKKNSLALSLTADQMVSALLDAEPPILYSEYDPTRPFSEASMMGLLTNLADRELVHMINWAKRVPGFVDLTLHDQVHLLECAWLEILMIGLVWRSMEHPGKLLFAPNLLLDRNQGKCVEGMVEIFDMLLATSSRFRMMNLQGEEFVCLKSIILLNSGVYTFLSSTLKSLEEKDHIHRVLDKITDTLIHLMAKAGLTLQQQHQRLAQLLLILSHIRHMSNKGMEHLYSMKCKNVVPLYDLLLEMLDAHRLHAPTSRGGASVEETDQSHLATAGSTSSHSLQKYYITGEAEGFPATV
# Chain of GAL4 Transcription Factor (Internal Marker), GAL4 (gene 855828) (P04386 whole entry, looked up, the tested form may be a part): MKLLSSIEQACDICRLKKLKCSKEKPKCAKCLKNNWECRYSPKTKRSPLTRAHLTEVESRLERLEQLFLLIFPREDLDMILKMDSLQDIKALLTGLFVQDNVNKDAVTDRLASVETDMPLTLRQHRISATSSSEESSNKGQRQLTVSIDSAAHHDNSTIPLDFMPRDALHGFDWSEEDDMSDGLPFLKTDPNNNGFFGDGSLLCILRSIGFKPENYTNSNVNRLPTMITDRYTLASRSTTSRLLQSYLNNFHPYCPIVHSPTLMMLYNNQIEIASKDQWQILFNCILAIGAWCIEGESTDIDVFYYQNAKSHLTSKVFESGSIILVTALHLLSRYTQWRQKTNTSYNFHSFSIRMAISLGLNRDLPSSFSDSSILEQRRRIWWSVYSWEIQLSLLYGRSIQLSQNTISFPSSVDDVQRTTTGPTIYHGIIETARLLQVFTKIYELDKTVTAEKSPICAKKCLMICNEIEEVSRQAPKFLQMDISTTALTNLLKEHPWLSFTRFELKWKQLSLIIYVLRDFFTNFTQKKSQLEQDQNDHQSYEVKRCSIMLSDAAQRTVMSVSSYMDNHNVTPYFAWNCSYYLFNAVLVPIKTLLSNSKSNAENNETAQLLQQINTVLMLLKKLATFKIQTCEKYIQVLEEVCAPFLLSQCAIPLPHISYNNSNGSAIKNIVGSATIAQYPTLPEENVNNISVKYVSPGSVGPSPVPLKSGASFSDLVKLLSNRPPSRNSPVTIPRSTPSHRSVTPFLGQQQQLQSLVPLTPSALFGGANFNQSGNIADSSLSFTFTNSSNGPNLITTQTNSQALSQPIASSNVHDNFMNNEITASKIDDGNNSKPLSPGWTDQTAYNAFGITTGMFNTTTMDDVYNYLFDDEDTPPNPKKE
# Chain of human Thyroid hormone Receptor alpha (TRa), THRA (gene 7067) (P10827 whole entry, looked up, the tested form may be a part): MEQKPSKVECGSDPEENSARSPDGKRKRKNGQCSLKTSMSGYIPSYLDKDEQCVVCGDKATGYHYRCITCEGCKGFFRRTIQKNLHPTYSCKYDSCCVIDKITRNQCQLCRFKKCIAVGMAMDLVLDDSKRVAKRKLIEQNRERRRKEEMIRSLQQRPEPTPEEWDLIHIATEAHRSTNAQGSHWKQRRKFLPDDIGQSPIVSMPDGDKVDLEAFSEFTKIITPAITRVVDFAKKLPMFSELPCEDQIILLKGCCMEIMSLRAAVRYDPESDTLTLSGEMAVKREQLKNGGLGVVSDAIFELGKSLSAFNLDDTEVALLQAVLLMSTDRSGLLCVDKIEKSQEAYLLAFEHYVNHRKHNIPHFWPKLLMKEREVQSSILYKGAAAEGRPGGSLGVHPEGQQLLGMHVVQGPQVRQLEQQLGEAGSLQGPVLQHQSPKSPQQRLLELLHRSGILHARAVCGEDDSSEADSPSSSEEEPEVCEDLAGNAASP
# Chain of Nuclear receptor subfamily 1 group I member 2 (Mus musculus) (O54915 whole entry, looked up, the tested form may be a part): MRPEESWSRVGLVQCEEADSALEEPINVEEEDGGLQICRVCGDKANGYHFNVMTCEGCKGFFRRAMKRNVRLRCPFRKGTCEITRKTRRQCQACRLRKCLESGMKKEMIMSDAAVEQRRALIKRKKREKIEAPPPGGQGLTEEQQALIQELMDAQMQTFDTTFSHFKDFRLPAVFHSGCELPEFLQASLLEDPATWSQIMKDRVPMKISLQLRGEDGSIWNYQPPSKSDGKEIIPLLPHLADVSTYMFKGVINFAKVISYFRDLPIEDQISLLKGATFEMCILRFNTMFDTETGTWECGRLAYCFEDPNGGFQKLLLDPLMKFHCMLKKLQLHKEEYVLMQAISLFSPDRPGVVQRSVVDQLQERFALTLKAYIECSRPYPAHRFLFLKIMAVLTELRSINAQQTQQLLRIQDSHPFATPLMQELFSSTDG
# Chain of frog Thyroid hormone Receptor alpha (TRa), thra-a (gene 397942) (P15204 whole entry, looked up, the tested form may be a part): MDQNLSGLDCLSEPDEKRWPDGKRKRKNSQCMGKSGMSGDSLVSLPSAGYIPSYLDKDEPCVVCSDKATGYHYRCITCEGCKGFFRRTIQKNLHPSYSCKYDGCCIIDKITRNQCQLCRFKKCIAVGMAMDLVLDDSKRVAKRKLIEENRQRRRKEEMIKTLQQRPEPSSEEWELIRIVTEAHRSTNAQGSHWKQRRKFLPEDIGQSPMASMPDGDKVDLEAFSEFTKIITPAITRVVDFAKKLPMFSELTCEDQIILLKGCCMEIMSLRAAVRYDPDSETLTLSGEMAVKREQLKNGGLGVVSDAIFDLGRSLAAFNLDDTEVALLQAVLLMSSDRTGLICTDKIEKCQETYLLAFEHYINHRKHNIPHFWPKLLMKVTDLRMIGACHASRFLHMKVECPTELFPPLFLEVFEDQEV
smiles,measurement,setting,value
c1c[nH]cn1,outcome,[1],inactive
Cc1ccc2oc(=O)ccc2c1,outcome,[1],inactive
CCCCCCCOC(=O)CCC,outcome,[1],inactive
O=C(C=Cc1ccccc1)OCc1ccccc1,outcome,[1],inactive
CC(=O)OC(C)C,outcome,[1],inactive
COc1ccc2nc(N)sc2c1,outcome,[1],inactive
C=CC(C)(CCC=C(C)C)OC(=O)CC(C)C (configuration not stated),outcome,[1],inactive
C/C=C\C/C=C/CCCCCCCCOC(C)=O,AC50,[1],82.3 µM (active)
CCCCCCCC(C)=O,outcome,[1],inactive
CC1(C)[C@H]2CC[C@]1(C)C(=O)C2,outcome,[1],inactive
CC1OC1C1CCC2(C)OC2C1 (configuration not stated),outcome,[1],inactive
CC(C)c1ccc(C#N)cc1,AC50,[1],50 µM (active)
Cn1c([N+](=O)[O-])cnc1COC(N)=O,outcome,[1],inactive
CC(CC=O)c1ccccc1 (configuration not stated),AC50,[1],50 µM (active)
C=C1[C@H]2CC[C@@H]3[C@H]2C(C)(C)CCC[C@]13C,outcome,[1],inactive
O=C(c1ccccc1)C1CCC1,outcome,[1],inactive
O=CC1CC1,AC50,[1],65 µM (active)
CCCCOCCOC(=O)COc1nc(Cl)c(Cl)cc1Cl,outcome,[1],inactive
CCc1c(C(=O)O)c(=O)cnn1-c1ccc(Cl)cc1,AC50,[1],31.4 µM (active)
C1=CCCC1,outcome,[1],inactive
C=C[Si](C)(C)O[Si](C)(C)C=C,outcome,[1],inactive
CC(C)COC(=O)C=Cc1ccccc1,outcome,[1],inactive
O=C(c1ccc(O)cc1)c1ccc(O)cc1O,AC50,[2],0.664 µM (active)
same,AC50,[3],0.426 µM (active)
same,AC50,[4],1.28 µM (active)
same,AC50,[5],1.27 µM (active)
same,AC50,[6],0.879 µM (active)
same,AC50,[7],2.69 µM (active)
same,AC50,[8],0.531 µM (active)
same,outcome,[9],inactive
same,outcome,[10],inactive
same,outcome,[11],inactive
same,outcome,[12],inactive
same,outcome,[13],inactive
same,outcome,[14],inactive
same,outcome,[15],inactive
same,outcome,[16],inactive
same,outcome,[17],inactive
CCC(Cc1ccccc1)(C(=O)c1ccc(N2CCOCC2)cc1)N(C)C (configuration not stated),AC50,[1],88.7 µM (active)
CCCCCCCC/C=C\CCCCCCCC(=O)O,AC50,[1],50 µM (active)
CC(C)CCCC(C)CC=O (configuration not stated),outcome,[1],inactive
C[Si](C)(CCCN)O[Si](C)(C)CCCN,AC50,[1],55.9 µM (active)
OCCCS,AC50,[1],44.4 µM (active)
Cc1cc(C)c(C)c(O)c1,outcome,[1],inactive
CCCCCCCC/C=C\CCCCCCCC(=O)OCCO,AC50,[1],4.96 µM (active)
CCO[Si](CCCN=C=O)(OCC)OCC,outcome,[1],inactive
CCC(CC)C(=O)O,outcome,[1],inactive
Cc1ccc(C(C)(C)C)cc1,outcome,[1],inactive
CCCCCCCCCCc1ccccc1,AC50,[1],26.2 µM (active)
CC(=O)OCC(C)OC(C)=O (configuration not stated),outcome,[1],inactive
CN(C)c1ccc(N=Nc2ccccc2C(=O)O)cc1,AC50,[18],68.1 µM (active)
Nc1ccc(N)c(Cl)c1,AC50,[18],18.7 µM (active)
